One experiment has as its target FH. In words: pooled miR-30 sensor sort-seq; sequence = guide strand. Conditions: shRNA.
Take TTTCCTTTAAGGTTGATCCATT: the sensor-assay potency score (higher = more potent) is -0.612.
Same read-out and setting: as for TATTGCAGCAGCAATGTGCATT, the figure is -0.245.
TCATATTTGTCTGAGTTCCTGA: the sensor-assay potency score (higher = more potent) was 0.043.

For the next experiment, the target named is FIGF. The description is as above. Conditions: shRNA.
As to TAATCAGTCATATGACACCTGC, the sensor-assay potency score (higher = more potent) is -0.697.
In turn, TTCTTTGCCATTCTTCATCTAT yielded a sensor-assay potency score (higher = more potent) of -0.386.
On the same count and under the same terms, as for TTACAGACACACTCGCAACGAT, the figure is -0.443; as for TTGCACTCAAAGCAACTGCAGT, -1.07; as for TCATCTATAACTTTTAGTGTTT, -1.04.
On the same count and under the same terms, as for TACAGACACACTCGCAACGATC, the figure is -1.17; as for AAACTTTTGAGCCTCAGCCTGC, -0.913.
On the same count and under the same terms, as for TGTTTTACAGACACACTCGCAA, the figure is 0.505; as for TTCTTCATCTATAACTTTTAGT, -0.323.
Turning to TAGTGTTTCAATGTCATAGAAA, the sensor-assay potency score (higher = more potent) was -1.28.
Same read-out and setting: as for TTCATCTATAACTTTTAGTGTT, the figure is -0.356; as for TGATCTGCTGTTCAGATCGTTC, -1.69; as for TAGCATGTCAATAGGACAGAGT, -0.483.
The same measure, in the same setting: as for TGCAACAGCCACCACATCGGAA, the figure is -0.975.
Regarding TAGAAGACATCCATCAATGAAC, the sensor-assay potency score (higher = more potent) is -1.15.
The sequence TTGGCAAGCACTTACAACCTGT returned a sensor-assay potency score (higher = more potent) of -0.889.
With TTTGTTGCTATCCCATAGCATG, the sensor-assay potency score (higher = more potent) is -1.38.
The same measure, in the same setting: as for TAATTGAGTATGGATGGCGGGG, the figure is -0.582; as for TTACATTTGTTGCTATCCCATA, -0.837.
Sequence TTTTTTTTTAACACCTGGGAAA registered a sensor-assay potency score (higher = more potent) of -1.2.
ATCTTCGTCAAACATCATGTGT gave a sensor-assay potency score (higher = more potent) of -0.944.
On the same count and under the same terms, as for TAGAAAGTTGCCGCAAACCTAG, the figure is -0.566; as for TTCTGCATAAAAAAGAATCAGA, -0.887; as for TTGGTCTGGATTCACTGTGGTG, -0.724.

In the next experiment the target is FILIP1L. Described as above. Conditions: shRNA.
As to TTAGAGAACCACAAGACTCTGG, the sensor-assay potency score (higher = more potent) is 0.224.
Same read-out and setting: as for TTTTTCAACATATTAACTCTTG, the figure is -0.558.
Same read-out and setting: as for TTCTTGATCAATTAGCTTCTTT, the figure is 0.000192; as for TATAGTTCATGCACAAACCTTC, -0.0966; as for TTGTCTACTGCTTCTGTCTGAA, 0.143.
Still for that read-out and setting: as for TAATTTGTGATTGTCGAGGAAG, the figure is -0.722; as for TTTTTCTTTTATATCTTGCAGC, -0.415; as for TTGAGTTCGGTTATCCTGCAGT, -0.337.
Regarding TTACTCTGTAACGTCTCCCTTT, the sensor-assay potency score (higher = more potent) is -0.579.
Take TTGCTGTTCATCCACCACCATC: the sensor-assay potency score (higher = more potent) was -1.76.
Still for that read-out and setting: as for TTTTTCCACAACTTTGTCCAAC, the figure is -1.3.
As to TTTTCTGCTAACTTGTACTTAG, the sensor-assay potency score (higher = more potent) was -0.314.
Further: reference of the scale not given here.
